# Records with an inconclusive call do not appear. Entries that show only a call come without a potency. Unmarked numbers belong to inactive results. Active and inactive are the calls of the source. Calls come from the whole dose curve; as a rule, active = well fitted curve in the direction sought with a large enough effect; inconclusive = small, poorly fitted or top-dose-only effect, or another doubt; inactive = no such curve, though single readings can be large; an effect the other way counts as inactive or inconclusive.
# Columns and labels:
# CRL-7250 = normal cell line; assay: Cytotoxic Profiling of Annotated Libraries Using Quantitative High-Throughput Screening (AID 1296008); conditions: Five cell lines viability, CellTiter-Glo ATP luminescence, 48-72 h; max response: stronger effect = lower value; note: nearly all actives have a fitted effect of over 60% in size
# Procedure, shortened: (§1)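 Cytotoxicity was measured as CellTiter-Glo ATP luminescence, read after 10 min at room temperature. Compound treatment of the cells lasted 48 or 72 hr at 37 degrees Celsius in a qHTS format.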
# HaCat [1] = assay: as above; conditions: Five cell lines viability, CellTiter-Glo ATP luminescence, 48-72 h; max response: stronger effect = lower value
# Procedure, shortened: as §1
# KB-3-1 = assay: as above; conditions: Five cell lines viability, CellTiter-Glo ATP luminescence, 48-72 h; max response: stronger effect = lower value
# Procedure, shortened: as §1
# NIH3T3 = assay: as above; conditions: Five cell lines viability, CellTiter-Glo ATP luminescence, 48-72 h; max response: stronger effect = lower value
# Procedure, shortened: as §1
# CAOV3 = assay: Primary qHTS to identify gynecologic anti-cancer compounds using libraries of approved drugs and bioactive compounds (AID 1345084); conditions: Gynecologic cancer cell panel viability, ATPlite luminescence, 48 h; series mostly up to 57.5 µM; note: nearly all actives have a fitted effect of over 55% in size; note: potency is the fitted concentration of half-maximal effect
# Procedure, shortened: (§2)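 Cytotoxicity screen measuring ATP content by luciferase luminescence. Each compound is applied at five concentrations for 48 h at 37 C with 5% CO2.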
# CASKI = assay: as above; conditions: Gynecologic cancer cell panel viability, ATPlite luminescence, 48 h; series mostly up to 57.5 µM
# Procedure, shortened: as §2
# Es-2 = assay: as above; conditions: Gynecologic cancer cell panel viability, ATPlite luminescence, 48 h; series mostly up to 57.5 µM
# Procedure, shortened: as §2
# HeLa = assay: as above; conditions: Gynecologic cancer cell panel viability, ATPlite luminescence, 48 h; series mostly up to 57.5 µM
# Procedure, shortened: as §2
# Hek293T = assay: as above; conditions: Gynecologic cancer cell panel viability, ATPlite luminescence, 48 h, control line for the selectivity index; series mostly up to 57.5 µM
# Procedure, shortened: as §2
# JEG-3 = assay: as above; conditions: Gynecologic cancer cell panel viability, ATPlite luminescence, 48 h; series mostly up to 57.5 µM
# Procedure, shortened: as §2
# OV90 = assay: as above; conditions: Gynecologic cancer cell panel viability, ATPlite luminescence, 48 h; series mostly up to 57.5 µM
# Procedure, shortened: as §2
# HACAT [2] = assay: qHTS assay to identify novel small-molecules to repurpose for Merkel cell carcinoma treatment (AID 1296009); conditions: MCC and control cell lines, CellTiter-Glo viability, 72 h; at 44.8 µM (top of the series) unless noted; note: nearly all actives have a fitted effect of over 60% in size
# Procedure, shortened: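 72 hr, 37 degree celsius; NPC 8-pt / MIPE 11-pt dose response; compound pinned in DMSO; CellTiter-Glo, 10 min RT, luminescence; normalized to no-cell and DMSO controls.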
# C33A = assay: Primary qHTS to identify gynecologic anti-cancer compounds using libraries of approved drugs and bioactive compounds (AID 1345084); conditions: Gynecologic cancer cell panel viability, ATPlite luminescence, 48 h; series mostly up to 57.5 µM; note: nearly all actives have a fitted effect of over 55% in size; note: potency is the fitted concentration of half-maximal effect
# Procedure, shortened: as §2
# TAB165 = assay: qHTS profiling for inhibitors of Plasmodium falciparum proliferation (AID 504749); note: potency is the fitted concentration of half-maximal effect; nearly all actives have a fitted effect of over 60% in size; conditions: P. falciparum in erythrocytes, SYBR Green DNA, 72 h; series mostly up to 28.7 µM
# Procedure, shortened: (§3)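 Infected RBCs, 0.3% parasitemia/2.5% Hct final; cpd 72 h, 37 C, 5% CO2; lysis buffer with saponin/triton/SYBR Green I, o/n RT dark; FI 485/535; norm. to artemisinin (0.29 uM) and DMSO.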
# W2 = assay: as above; conditions: P. falciparum in erythrocytes, SYBR Green DNA, 72 h; series mostly up to 28.7 µM
# Procedure, shortened: as §3
SMILES,max response (CRL-7250) [%],max response (HaCat [1]) [%],max response (KB-3-1) [%],max response (NIH3T3) [%],Potency (CAOV3),Potency (CASKI),Potency (Es-2),Potency (HeLa),Potency (Hek293T),Potency (JEG-3),outcome (CRL-7250),Potency (OV90),outcome (HaCat [1]),outcome (HACAT [2]),Potency (C33A),Potency (TAB165),Potency (W2),outcome (KB-3-1)
C/C=C(\C)C(=O)OC1C(C)C2(O)C(C=C(CO)CC3(O)C(=O)C(C)=CC32)C2C(C)(C)C12OC(C)=O (configuration not stated),-19.7,-5.6,3.13,-6.06,inactive,inactive,224 nM (active),inactive,inactive,inactive,–,–,–,–,–,–,–,–
CC1=CC2/C=C(\C)CCC(O)C(=O)C(O)CC(=O)C23C(=O)NC(CC(C)C)C3C1C (configuration not stated),–,-78.4,2.51,-27,–,inactive,inactive,inactive,inactive,inactive,inactive,inactive,–,–,–,–,–,–
COc1ccc2nccc(C(=O)CC[C@@H]3CCN(CC#Cc4cc(F)cc(F)c4F)C[C@@H]3C(=O)O)c2c1,-3.43,–,5.2,–,inactive,inactive,inactive,inactive,inactive,inactive,–,inactive,inactive,inactive,inactive,–,–,–
CCC(C)C(=O)Oc1cc(C)ccc1C1(COC(=O)C(C)C)CO1 (configuration not stated),-0.891,–,-3.14,–,inactive,inactive,inactive,inactive,inactive,inactive,–,inactive,inactive,inactive,inactive,–,–,–
COC1C(OC(=O)/C=C/C=C/C=C/C=C/C(=O)O)CCC2(CO2)C1C1(C)OC1CC=C(C)C (configuration not stated),-15.2,-3.3,–,0.0729,–,inactive,inactive,inactive,inactive,inactive,–,inactive,–,–,inactive,31.6 nM (active),10.7 nM (active),inactive
CCN(CC)CCCCCCNc1cc(OC)cc2c(C)ccnc12,-13.4,–,-5.11,–,inactive,inactive,inactive,inactive,inactive,–,–,–,inactive,inactive,inactive,–,–,–
O=C(c1ccc(Cl)cc1)N1CCN(c2ccnc3cc(Cl)ccc23)CC1,3.03,-18.2,-24.7,-1.68,inactive,inactive,inactive,inactive,inactive,inactive,–,inactive,–,–,–,–,–,–
CN(C)c1cccc(Oc2cnc(Nc3cccc(O)c3)nc2)c1,4.02,–,–,–,inactive,–,–,inactive,inactive,inactive,–,inactive,inactive,inactive,inactive,–,–,inactive
C=CC(C)(O)CC/C=C(/C)COC(=O)C(C)C1CCC(C)(C=C)O1 (configuration not stated),-27,3.72,8.61,0.167,–,inactive,inactive,inactive,inactive,–,–,inactive,–,–,–,–,–,–
C=C1C(=O)OC2CC(C)C(CCC(C)=O)=CCC12 (configuration not stated),-28.7,–,-13.7,–,inactive,inactive,inactive,inactive,inactive,inactive,–,inactive,inactive,inactive,inactive,–,–,–
COc1ccccc1OCCN1CC(COc2cccc3[nH]c4ccccc4c23)OCC1=O (configuration not stated),–,–,-7.07,–,inactive,inactive,inactive,inactive,inactive,inactive,inactive,inactive,inactive,inactive,inactive,–,–,–
C=C1C(=O)OC2/C=C(\C)CC/C=C(\C=O)C(OC)C(OC(=O)C(C)CC)C12 (configuration not stated),-23.9,–,-2.57,–,inactive,inactive,–,inactive,–,inactive,–,inactive,inactive,inactive,inactive,–,–,–
C[C@@H](O[C@H]1OCCN(Cc2nn(P(=O)(O)O)c(=O)[nH]2)[C@H]1c1ccc(F)cc1)c1cc(C(F)(F)F)cc(C(F)(F)F)c1,0.664,-1.44,6.69,-9.38,–,inactive,inactive,inactive,inactive,inactive,–,inactive,–,–,inactive,–,–,–
